S16 F2sN tox: S16 Schwann cell cytotoxicity. AID 1508642. 43,000 compounds, 0.48% hits. S16 Pmp22-F2sN Schwann cells viability, CellTiter-Glo, 24 h. Potency, µM (highest dose often 57.5 µM), most hits filed as cytotoxic; further: nearly all actives have a fitted effect of over 65% in size
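Used to flag compounds lowering reporter output through toxicity, this quantitative HTS measures ATP-based CellTiter-Glo luminescence in S16 Pmp22-F2sN Schwann cells after 24 h compound exposure at 37C.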
p53null 39C tox: selectivity test: cytotoxicity in p53 null cells, nonpermissive temperature. AID 904. Potency, µM (highest dose often 46.1 µM), actives largely listed as cytotoxic. H1299 p53-null (neo) cells, 39C, ATPlite viability, 24 h. 55,000 compounds, 0.97% hits; further: nearly all actives have a fitted effect of over 50% in size
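Cells seeded at 600/well, 37C overnight. Compound added (up to 46 uM), plates shifted to 39C for 24 hr. ATPlite added, luminescence read after 20 min at room temperature.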
p53null 32C kill: p53 null cell cytotoxicity, permissive temperature; Potency, µM (series often up to 46.1 µM), most hits filed as cytotoxic; H1299-neo p53 null cells, ATP luminescence, 24 h, 32C; 55,000 compounds, 0.62% hits; AID 903; further: nearly all actives have a fitted effect of over 55% in size
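H1299-neo (p53 null) cells, 600/well, treated 24 h at 32C with compound up to 46 uM; ATPlite luminescence viability, normalized to DMSO and 100 uM tamoxifen; AC50 by Hill fit.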
pS6 MEF inh: mTORC1 pathway inhibition measured by phospho-rpS6; 44,000 compounds, 0.78% hits; Tsc2-/- p53-/- MEF, phospho-rpS6 immunofluorescence/PI, 24 h; Potency, µM (highest dose often 38.3 µM), hits mostly inhibitors; further: nearly all actives have a fitted effect of over 50% in size
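Tsc2-/-, p53-/- mouse embryonic fibroblasts (empty-vector line) exposed to compound 24 hrs at 37 C, fixed, immunostained for phospho-rpS6 and counterstained with propidium iodide. Acumen laser scanning gives % positive cells from Alexa 488/PI ratio, thresholded using 7.5 nM rapamycin; PI count gives viability.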
PMP22 txn prim: PMP22 gene transcription modulation; Potency, µM (highest dose often 57.5 µM), usual class: inhibitors; AID 1508649; S16 Pmp22-F2sN Schwann cells (luciferase reporters placed in the Pmp22 gene), FLuc/NLuc coincidence luminescence, 24 h; 43,000 compounds, 2% hits; active means clear falling dose curves in both reporters; inconclusive means both reporters move, but less clearly or upward; inactive means either reporter flat; the % is the NLuc reporter signal
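Luminescent read-out of sequential FLuc and NLuc signals from a reporter embedded in the Pmp22 3' UTR of S16 Schwann cells, taken after 24 h compound exposure at 37C; compounds reducing both signals score as inhibitors of expression.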
Large screens that a line does not name were inactive. Compounds with a hit are over-represented: about 3.2% of the library has one in this group of screens. Unless noted, the call rests on the fitted dose curve; in most records, active means well fitted curve in the direction sought with a large enough effect; inconclusive means small, poorly fitted or top-dose-only effect, or another doubt; inactive means no such curve, though single readings can be large; an effect the other way counts as inactive or inconclusive.

CCOC(=O)c1cccc(NS(=O)(=O)c2cc(-c3cnc(C4CC4)o3)ccc2C)c1	S16 F2sN tox 20µM
COc1cc(CN2CCN(c3cccc(Cl)c3)CC2)cc(OC)c1OC	none (no result: S16 F2sN tox, pS6 MEF inh, PMP22 txn prim)
CC(=O)c1c(C)oc2ccc(N(C(=O)Oc3ccccc3)S(=O)(=O)c3ccccc3)cc12	PMP22 txn prim inconclusive
Cc1ccc(CN2C(=O)C(O)(CC(=O)c3ccc(C)cc3)c3ccccc32)cc1 (configuration not stated)	S16 F2sN tox inconclusive, pS6 MEF inh 9.3µM, PMP22 txn prim 7.6µM
CCc1ccc(NS(=O)(=O)c2cc(-c3cnc(C4CC4)o3)ccc2C)cc1	S16 F2sN tox inconclusive, p53null 39C tox inconclusive
O=C(NCCc1csc(-c2cccc(F)c2)n1)c1ccco1	PMP22 txn prim inconclusive
CN(C)c1ccc(C(CNS(=O)(=O)c2ccc(F)cc2F)N2CCOCC2)cc1 (configuration not stated)	none
C=CCN1C=CC(=C/C=C(/C#N)C(=O)OCC)C=C1	p53null 39C tox inconclusive, p53null 32C kill 8.91µM (no result: S16 F2sN tox, pS6 MEF inh, PMP22 txn prim)
CCOc1cccc(-c2nc3ccccc3c(=O)o2)c1	p53null 39C tox inconclusive, p53null 32C kill 13µM
COc1ccc(Cn2c(CNC(=O)c3ccc(N(C)C)cc3)nc3cccnc32)cc1	none
O=C(Nc1ccccc1C(F)(F)F)c1ncoc1-c1ccco1	PMP22 txn prim inconclusive
CS(=O)(=O)N1CCN(c2ccccc2NC(=O)c2ccc3ccccc3c2)CC1	none (no result: S16 F2sN tox, pS6 MEF inh, PMP22 txn prim)
Cc1ccc(CNC(=O)CSc2nc3ccsc3c(=O)n2-c2ccc(Br)cc2)cc1	PMP22 txn prim inconclusive
COc1cccc(C(=O)Nc2nc3c(s2)CCCC3)c1	p53null 39C tox 5µM, p53null 32C kill 13µM, PMP22 txn prim inconclusive
CC(=O)c1cccc(NC(=O)c2cc(-c3ccc4c(c3)OCCO4)on2)c1	p53null 39C tox 3.2µM, p53null 32C kill 2µM
CC1CCCCN1CCNC(=O)c1ccc(Cn2c(SCc3ccccc3)nc3cccnc32)cc1 (configuration not stated)	p53null 39C tox 16µM, p53null 32C kill 13µM
CCOc1ccc(C(=O)c2cn(CC(=O)Nc3cc(OC)cc(OC)c3)c3ccc(F)cc3c2=O)cc1	PMP22 txn prim inconclusive
Cc1cc(C)n(C(=O)Cn2nc(C(F)F)cc2C)n1	none (no result: S16 F2sN tox, pS6 MEF inh, PMP22 txn prim)
Cc1ccc(OC(=O)c2cc(-c3ccc4c(c3)OCCO4)on2)cc1C	S16 F2sN tox inconclusive, p53null 39C tox 25.1µM, p53null 32C kill inconclusive
Cc1cc(C)c(NC(=O)c2nc3ccccc3nc2N2CCCCC2)c(C)c1	PMP22 txn prim inconclusive
CCc1ccc(C(=O)NC(=S)Nc2ccc3c(c2)OCCO3)cc1	none (no result: S16 F2sN tox, p53null 39C tox, pS6 MEF inh, PMP22 txn prim)
Cc1nc2c(C(=O)NCCc3ccccc3)cnn2c(C)c1Cc1c(F)cccc1Cl	PMP22 txn prim inconclusive
Cc1nc(-c2cccc(NC(=O)c3cccs3)c2)cs1	none (no result: S16 F2sN tox, pS6 MEF inh, PMP22 txn prim)
CC(C)c1ccc(Nc2cc(C(=O)NCCCN(C)Cc3ccccc3)c3ccccc3n2)cc1	PMP22 txn prim inconclusive
Cc1ccccc1NC(=O)c1c(NC(=O)C(F)(F)F)sc2c1CCCCC2	S16 F2sN tox inconclusive, p53null 39C tox inconclusive, p53null 32C kill inconclusive, PMP22 txn prim 12µM
COc1ccc(CCNS(=O)(=O)c2c(C)nc3sc(C)cn3c2=O)cc1OC	none
O=C(NCc1cccc(Cl)c1)c1cc2c(s1)-c1ccccc1SC2	none
COc1ccc(-c2nc3ccccc3n2Cc2ccc(C(C)C)cc2)cc1	S16 F2sN tox inconclusive, p53null 39C tox inconclusive
CCOC(=O)c1ccc(N2C(=O)c3n[nH]c(-c4ccco4)c3C2c2ccc(OCC)cc2)cc1 (configuration not stated)	S16 F2sN tox inconclusive, pS6 MEF inh 13µM, PMP22 txn prim inconclusive
CC1CCCN(CCCNC(=O)c2cc3c(Cl)nc4ccccc4c3s2)C1 (configuration not stated)	S16 F2sN tox inconclusive, pS6 MEF inh 18.5µM, PMP22 txn prim inconclusive
COc1cc(OC)c(NS(=O)(=O)c2c(C)nc3sc(C)cn3c2=O)cc1Cl	S16 F2sN tox inconclusive, p53null 39C tox 20µM, PMP22 txn prim inconclusive
CCCN(CCC)CCNC(=O)c1cc2c(-c3ccc(Cl)cc3)nn(C)c2s1	S16 F2sN tox inconclusive, p53null 39C tox 13µM, p53null 32C kill inconclusive, PMP22 txn prim inconclusive
O=C(O)c1cc(-c2ccc(C(F)(F)F)cc2)nc2n[nH]c(-c3ccccc3)c12	p53null 39C tox 15.8µM, p53null 32C kill inconclusive
CCC1CN(C(=O)NCc2ccc(F)cc2)c2cc(C)ccc2O1 (configuration not stated)	pS6 MEF inh 21µM
Cc1ccccc1CN1C(=O)c2ccccc2Sc2ccc(C(=O)N3CCCC3)cc21	none
CCCOCc1cc(CN2CCN(c3cccc(Cl)c3)CC2)c(O)c2ncccc12	S16 F2sN tox inconclusive, p53null 39C tox 0.32µM, pS6 MEF inh inconclusive, PMP22 txn prim inconclusive
COCCNC(=O)Cn1c(=O)n(CCCCCC(=O)NCc2ccccc2Cl)c(=O)c2sccc21	none
Cc1ccc(-c2nc3cc(NC(=O)C(C)C)ccc3o2)cc1C	none (no result: S16 F2sN tox, pS6 MEF inh, PMP22 txn prim)
COc1ccc(-c2nc3ccccc3n2Cc2ccc(Cl)cc2)cc1	p53null 39C tox 4µM
COc1ccc(NC(=O)Nc2nnc(SCC(=O)Nc3cccc(C)c3C)s2)cc1	p53null 32C kill inconclusive
COC(=O)c1c(C)oc2ccc(N(C(=O)Oc3ccccc3)S(=O)(=O)c3ccc(C(C)(C)C)cc3)cc12	PMP22 txn prim 6.6µM
COc1ccc(-c2nc(SCC(=O)NCC3CCCO3)c(-c3ccc(C)cc3)[nH]2)cc1OC (configuration not stated)	none
CCOC(=O)c1c(NC(=O)CSc2cn(CCNC(=O)c3ccc(OCC)cc3)c3ccccc23)sc2c1CCCC2	none (no result: p53null 39C tox, p53null 32C kill)
CC1CCN(CCNC(=O)c2ccc(Cn3c(SCc4ccccc4)nc4cccnc43)cc2)CC1	S16 F2sN tox inconclusive, p53null 39C tox 13µM, p53null 32C kill inconclusive
COC(=O)c1c(C)oc2ccc(N(C(=O)c3ccncc3)S(=O)(=O)c3cc(C)ccc3C)cc12	S16 F2sN tox inconclusive, pS6 MEF inh inconclusive, PMP22 txn prim 12µM

Assay outcomes deposited in PubChem by National Center for Advancing Translational Sciences (NCATS).
